PubChem BioAssay (Tox21)
Records with an inconclusive call do not appear. Entries that show only a call come without a potency. Active and inactive are the calls of the source. Calls follow the shape of the dose curve; as a rule, active = well fitted curve in the direction sought with a large enough effect in the repeat runs; inconclusive = weak or mixed curves; inactive = no such curve, though single readings can be large; an effect the other way counts as inactive or inconclusive.

assay: qHTS assay to identify small molecule agonists of the retinoic acid receptor (RAR) signaling pathway (AID 1159553); settings: C3RL4 RARE luciferase reporter, agonist, 6 h; activation: at 73.3 µM (top of the series); also: potency is read from the fitted curve at half-maximal effect
How it was run: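 In this cell-based screen, 1,000 C3RL4 cells per well were cultured overnight, dosed with test chemicals in DMSO for 6 hr, and assessed for RARE luciferase luminescence.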

Compound | Potency | activation
CCCCCCNC(=O)n1cc(F)c(=O)[nH]c1=O | inactive | –
C/C=C\C/C=C/CCCCCCCCOC(C)=O | inactive | –
O=C1Cc2ccccc2N1c1c(Cl)cccc1Cl | inactive | –
CN(C)CCC=C1c2ccccc2C=Cc2ccccc21 | inactive | –
O=Cc1c2ccccc2c(Cl)c2ccccc12 | inactive | –
Clc1ccc(Nc2nnc(Cc3ccncc3)c3ccccc23)cc1 | inactive | –
O=C(CCCN1CC=C(n2c(=O)[nH]c3ccccc32)CC1)c1ccc(F)cc1 | inactive | –
Oc1cccc(O)c1O | – | 3.27% (active)
CN(C(=O)CN(CCO)CC(=O)N(C)C(C)(C)Cc1ccccc1)C(C)(C)Cc1ccccc1 | inactive | –
O=c1cc(-c2ccccc2)oc2cc(O)cc(O)c12 | 969 nM (active) | –
Brc1cc2ccccc2c2ccccc12 | inactive | –
CC(C)(O)c1ccc(CNC(=O)c2cccnc2Oc2ccc3nonc3c2)cc1 | inactive | –
CC(C)(C)CC(=O)OCC(=O)[C@@]1(O)CC[C@H]2[C@@H]3CCC4=CC(=O)C=C[C@]4(C)[C@H]3[C@@H](O)C[C@@]21C | inactive | –
C=C(C)[C@@H]1CCC2=CCC[C@@H](C)[C@]2(C)C1 | inactive | –
O=C1c2ccccc2C(=O)c2c(O)c(O)cc(O)c21 | inactive | –
Nc1ccc(N=Nc2ccccc2)c(N)c1 | 238 nM (active) | –
CCC(C)COC(=O)CC(C)C (centres undefined) | inactive | –
CC1(CN2CCC(n3c(=O)[nH]c4ccccc43)CC2)OCc2ccccc2-n2cccc21 (centres undefined) | inactive | –
Cc1cccc(N(C)C(=S)Oc2ccc3c(c2)CCC3)c1 | inactive | –
CS(=O)(=O)c1ccc(-c2cn3ccccc3n2)cc1 | 1680 nM (active) | –
Nc1nc2ccc([N+](=O)[O-])cc2s1 | inactive | –
C/C=C(/C(=C/C)c1ccc(O)cc1)c1ccc(O)cc1 | inactive | –

assay: qHTS assay to identify small molecule antagonists of the estrogen related receptor (ERR) signaling pathway - cell viability counter screen (AID 1224818); settings: ERR reporter cell line viability counter screen; series mostly up to 46.1 µM
How it was run: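 Viability of ERR cells, CellTiter-Fluor fluorescence; 17.5 h compound exposure at 37 C, DMSO vehicle; 30 min reagent incubation at 37 C/5% CO2.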

Compound | outcome
CN(C)CCC=C1c2ccccc2C=Cc2ccccc21 | inactive
OCCN1CCN(CCCN2c3ccccc3Sc3ccc(Cl)cc32)CC1 | inactive
Nc1nc2ccc([N+](=O)[O-])cc2s1 | inactive
CC(C)COCC(CN(Cc1ccccc1)c1ccccc1)N1CCCC1 (centres undefined) | inactive

assay: qHTS assay to identify small molecule agonists of the estrogen related receptor (ERR) signaling pathway (AID 1224820); settings: ERR reporter cell line, luciferase agonist mode; series mostly up to 46.1 µM
How it was run: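 An ERR cell line provided by NTP was seeded at 2,000 cells per well and allowed to settle for 6 h before compounds in DMSO were added. After 18 h at 37 C, luciferase activity was measured by One-Glo luminescence.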

Compound | outcome
CN(C)CCC=C1c2ccccc2C=Cc2ccccc21 | inactive
OCCN1CCN(CCCN2c3ccccc3Sc3ccc(Cl)cc32)CC1 | inactive
CCCC(C(=O)OCCN(CC)CC)(c1ccccc1)c1ccccc1 | inactive
